Bioassay records from PubChem.
CHOP inh: CHOP inhibition in unfolded protein response; AID 2732; inhibition, % at 10 µM; 220,000 tested, 3.8% active; CHO-K1 CHOP-promoter luciferase, tunicamycin-induced, 15-18 h;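 active means compounds that reduced the stress-induced luciferase reporter signal by more than about 70% of percent inhibition, limit read from the data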;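 further: 0% = tunicamycin plus vehicle and 100% = wells without tunicamycin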
Lmaj promast: reduces viability of Leishmania major promastigotes. 200,000 tested, 9% active. AID 1063. resazurin fluorescence viability. inhibition, % at 10 µM; in the data active means inhibition above about 50%;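 further: promastigotes grown with compound for 44 hours at 28 °C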
WT yeast gro inh: growth inhibition of WT yeast, mitochondrial fusion screen; 190,000 tested, 2.1% active; inhibition, % at 10 µM; mitochondrial fusion phenotypic screen, WT strain; in the data active means inhibition above about 58%; tested in S. cerevisiae
Arbovirus anti: antivirals against arbovirus infection. inhibition, % at 10 µM. AID 1251. arbovirus infection cell-based antiviral screen. 200,000 tested, 0.37% active; in the data active means inhibition above about 30%
Numbers without * were called inactive. Only some compounds are listed: those with a hit (about 12% of all), similar ones and a draw of the others.

For CCOC(=O)C1CCN(C(=S)Nc2ccc(CC)cc2)CC1 the results were CHOP inh -10.2, Lmaj promast -4.7, WT yeast gro inh -4.5 and Arbovirus anti -1.9.
Screening O=C(/C=C/c1cccs1)Nc1ccc(N2CCOCC2)c(S(=O)(=O)Nc2cc(Cl)ccc2Cl)c1 returned CHOP inh 37.3, Lmaj promast 11.3, WT yeast gro inh 7.1 and Arbovirus anti 5.3.
Screening CC(NC(=O)CN1CCc2ccccc21)c1ccccc1 (centres undefined) returned CHOP inh 4.7, Lmaj promast 5.2, WT yeast gro inh -4.4 and Arbovirus anti -5.1.
COC(=O)N[C@H](CC(C)=O)c1ccccc1 was read as CHOP inh -14.5, Lmaj promast 15.1, WT yeast gro inh -13.1 and Arbovirus anti -2.3.
For Cc1ccc(Nc2c(-c3ccccn3)nc3ccc(C)cn23)cc1 the results were CHOP inh 80.0*, Lmaj promast 100.5*, WT yeast gro inh 70.5 and Arbovirus anti -19.4.
Screening COc1ccc(NC(=O)c2ccc(NCCCN3CCOCC3)c([N+](=O)[O-])c2)cc1 returned CHOP inh -14.5, Lmaj promast 54.7*, WT yeast gro inh -1.2 and Arbovirus anti 5.7.
CCOc1ccc(OCCSc2nc3ccccc3o2)cc1 was read as CHOP inh 76.9*, Lmaj promast 0.2, WT yeast gro inh -8.6 and Arbovirus anti 5.8.
`COc1ccc(NC(=O)c2cccc(NC(=O)C(C)C)c2)c([N+](=O)[O-])c1` gave CHOP inh 18.9, Lmaj promast 73.0*, WT yeast gro inh 25.2 and Arbovirus anti 1.6.
`COc1ccc(CCn2c(NN)nc3c2c(=O)[nH]c(=O)n3C)cc1` gave CHOP inh -3.0.
Screening COc1cc(CNCCSc2nnnn2C)cc(Br)c1OCc1ccccc1 returned CHOP inh 1.2, Lmaj promast 56.2*, WT yeast gro inh 32.8 and Arbovirus anti -1.9.
Screening Cc1ccc(-n2c(C)cc(C(=O)COC(=O)C3=NNC(=O)CC3)c2C)cc1 returned CHOP inh 9.1, Lmaj promast 95.0*, WT yeast gro inh -13.1 and Arbovirus anti 3.2.
`Oc1ccc2ccccc2c1C=NCc1cn2ccsc2n1` gave CHOP inh -17.5, Lmaj promast 95.2*, WT yeast gro inh 13.9 and Arbovirus anti 8.6.
Cc1ccc(S(=O)(=O)N2c3ccccc3-c3c(ssc3=S)C2(C)C)cc1 was read as CHOP inh 46.2, Lmaj promast 99.4*, WT yeast gro inh 34.2 and Arbovirus anti -11.9.
Screening COc1cc(/C=C2\SC(=S)N(Nc3ccccc3)C2=O)ccc1O returned CHOP inh -1.4, Lmaj promast 48.1, WT yeast gro inh 86.2* and Arbovirus anti -23.1.
`CC(C)(C)c1ccc(OCc2nc(-c3ccccn3)no2)c(Br)c1` gave CHOP inh 68.3, Lmaj promast 21.5, WT yeast gro inh 79.6* and Arbovirus anti 10.6.
CN(C)/C=C(/C(=O)c1ccccc1)n1cncn1 was read as CHOP inh 11.6, Lmaj promast -2.8, WT yeast gro inh 0.1 and Arbovirus anti 1.6.
Cc1ccc(C)c(OCc2nc(-c3cccnc3)no2)c1 was read as CHOP inh -6.5, Lmaj promast 6.6, WT yeast gro inh 11.8 and Arbovirus anti -4.1.
Screening O=C1c2c(O)cc(O)cc2OC(c2ccc(O)c(O)c2)C1O (centres undefined) returned CHOP inh -10.4.
For COc1ccc(N=c2oc3c(OC)cccc3cc2C(=O)NCc2ccco2)c(OC)c1 the results were CHOP inh 89.4*, Lmaj promast 3.9, WT yeast gro inh 6.5 and Arbovirus anti -26.4.
For CC1CCN(CCCCOc2cccc(Br)c2)CC1 the results were CHOP inh 25.1, Lmaj promast 95.2*, WT yeast gro inh 26.0 and Arbovirus anti -10.4.
Screening Cc1ccc(NC(=O)CN2CCC(NC(=O)Cc3ccccc3)CC2)c(C)c1 returned CHOP inh 21.8, Lmaj promast 69.7*, WT yeast gro inh -1.3 and Arbovirus anti -5.5.
Cn1c(=O)c2c(nc(N/N=C/c3ccc(OC(=O)c4ccco4)cc3)n2Cc2ccccc2Cl)n(C)c1=O was read as CHOP inh 34.6, Lmaj promast 55.1*, WT yeast gro inh 20.7 and Arbovirus anti -9.2.
`O=C(N/N=C/c1ccc(Br)o1)c1cc([N+](=O)[O-])cc([N+](=O)[O-])c1` gave CHOP inh 4.4, Lmaj promast 94.3*, WT yeast gro inh -2.2 and Arbovirus anti 0.2.
`CC(C)=CC(=O)NCCc1ccccc1` gave CHOP inh 84.6*, Lmaj promast -3.1, WT yeast gro inh 9.7 and Arbovirus anti 8.3.
`Clc1cccc(CN2CCCCCCC2)c1Cl` gave CHOP inh 59.9, Lmaj promast -4.1, WT yeast gro inh -9.8 and Arbovirus anti 4.5.
COc1ccc(-c2nc(N)n(C(=O)Cc3ccccc3)n2)cc1 was read as CHOP inh 48.6, Lmaj promast -2.4, WT yeast gro inh 9.3 and Arbovirus anti -3.5.
Screening COc1cc(NC(=O)Cn2nc(C(F)(F)F)c(Br)c2C)cc([N+](=O)[O-])c1 returned CHOP inh 94.4*, Lmaj promast 98.4*, WT yeast gro inh 14.8 and Arbovirus anti 13.9.
For O=C(CNC(=O)c1ccc(Cl)cc1)NCC(F)(F)F the results were CHOP inh 14.5, Lmaj promast 55.1*, WT yeast gro inh -5.2 and Arbovirus anti 1.3.
`CC1(C)C(=O)Nc2ccccc2N1C(=O)COc1cccnc1[N+](=O)[O-]` gave CHOP inh -25.9, Lmaj promast 7.3 and Arbovirus anti -8.3.
`CC(=O)c1cccc(NC(=O)COC(=O)c2ccc(S(C)(=O)=O)c([N+](=O)[O-])c2)c1` gave CHOP inh -66.7, Lmaj promast -2.5, WT yeast gro inh -9.7 and Arbovirus anti -6.1.
`Cc1cccc(OCCCC(=O)Nc2ccc(S(N)(=O)=O)cc2)c1C` gave CHOP inh 22.1, Lmaj promast 43.6, WT yeast gro inh 3.3 and Arbovirus anti 6.7.
Screening CCNc1nc(NC(C)(C)C)nc(N(C#N)CC)n1 returned CHOP inh 18.5, Lmaj promast 10.2, WT yeast gro inh 4.5 and Arbovirus anti 0.9.
N#CCc1nn(-c2ccccc2)c2ncnc(N)c12 was read as CHOP inh 26.8.
`COc1ccc2c(c1)[nH]c1c(=O)n(CCCN3CCOCC3)cnc12` gave CHOP inh 27.0, Lmaj promast 1.1, WT yeast gro inh -2.0 and Arbovirus anti -0.2.
`Cc1ccc(-c2[nH]nc(N)c2N=Nc2cccc(Cl)c2C)cc1` gave CHOP inh 92.2*, Lmaj promast 23.4, WT yeast gro inh 2.5 and Arbovirus anti -30.1.
CCOc1ccc(-c2nc(CSCC(=O)N3CCN(C(=O)c4ccco4)CC3)c(C)o2)cc1 was read as CHOP inh 37.6, Lmaj promast -2.9, WT yeast gro inh 10.2 and Arbovirus anti 6.4.
`Cc1ccc(-c2c(C(=O)NCc3ccc(F)cc3)oc(=O)c3ccccc23)cc1` gave CHOP inh 16.6, Lmaj promast 74.2*, WT yeast gro inh 61.8* and Arbovirus anti 11.9.
